About 79,000 compounds went through this panel and 15% of them were active in at least one assay; those are over-represented in the sample as a whole. Unmarked numbers belong to inactive results. Active and inactive are the calls of the source. No stated cut-off is given here; in the data, active means growth inhibition above about 70%; inactive means the rest.
How the values were obtained:
[1] = NCI Yeast Anticancer Drug Screen. Data for the wt1 strain (AID 149);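 further: 0% = growth of vehicle-treated wt1 cultures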; details: S. cerevisiae wt1 strain (SPY 50644) growth inhibition, stronger effect = higher value
How it was run: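 wt1 yeast, compound-treated; % growth inhibition vs vehicle control.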

[2] = NCI Yeast Anticancer Drug Screen. Data for the rad50EPP+ strain (AID 151);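 further: 0% = growth of vehicle-treated control cultures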; details: S. cerevisiae rad50 mutant strain, stronger effect = higher value
How it was run: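 Compounds were applied to the rad50EPP+ yeast strain, which bears a defined DNA repair alteration, and growth inhibition was determined relative to vehicle-treated cultures.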

[3] = NCI Yeast Anticancer Drug Screen. Data for the mgt1 strain (AID 153); details: S. cerevisiae mgt1 mutant growth inhibition, stronger effect = higher value
How it was run: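 Strain: mgt1 yeast, one of a set carrying defined DNA damage repair or cell cycle control alterations. Compound-treated growth compared with vehicle.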

[4] = NCI Yeast Anticancer Drug Screen. Data for the rad50 strain (AID 155);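 further: 0% = growth of vehicle-only cultures of the same strain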; details: S. cerevisiae rad50 strain growth inhibition, stronger effect = higher value
How it was run: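 Genetically altered yeast (DNA repair pathway); compound treatment; growth inhibition vs vehicle ctrl.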

[5] = NCI Yeast Anticancer Drug Screen. Data for the mec2-1 strain (AID 157); details: S. cerevisiae mec2-1 strain, stronger effect = higher value
How it was run: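 Strain: mec2-1 (DNA repair/cell cycle alteration). Compound exposure, then growth measured; inhibition expressed relative to vehicle.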

[6] = NCI Yeast Anticancer Drug Screen. Data for the rad14 strain (AID 159);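 further: 0% = growth of vehicle-treated control cultures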; details: S. cerevisiae rad14 strain growth inhibition, stronger effect = higher value
How it was run: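 Test compounds were applied to a repair-deficient yeast strain. Its growth was then compared with that of cultures given vehicle alone, and inhibition was expressed relative to those controls.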

[7] = NCI Yeast Anticancer Drug Screen. Data for the sgs1 mgt1 strain (AID 161);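 further: 0% = growth of cultures given vehicle only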; details: S. cerevisiae sgs1 mgt1 strain, stronger effect = higher value
How it was run: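 Genetically altered yeast, compound exposure, growth inhibition relative to vehicle.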

[8] = NCI Yeast Anticancer Drug Screen. Data for the cln2 rad14 strain (AID 165);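 further: 0% = growth equal to vehicle treated cultures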; details: S. cerevisiae cln2 rad14 strain, stronger effect = higher value
How it was run: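 Compounds are applied to the cln2 rad14 yeast strain, and growth is then compared with that of vehicle-treated cultures to give inhibition.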

[9] = NCI Yeast Anticancer Drug Screen. Data for the bub3 strain (AID 167); details: S. cerevisiae bub3 mutant strain, stronger effect = higher value
How it was run: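 Yeast carrying a defined mutation is treated with each compound, and growth is compared with that of vehicle-exposed cells to give inhibition.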

[10] = NCI Yeast Anticancer Drug Screen. Data for the mlh1 strain (AID 171);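 further: 0% = growth of vehicle-treated control cultures of the same strain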; details: S. cerevisiae mlh1 strain growth inhibition, stronger effect = higher value
How it was run: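 Growth of the mutant yeast strain after compound exposure, expressed as inhibition relative to vehicle-only controls.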

[11] = NCI Yeast Anticancer Drug Screen. Data for the sgs1 strain (AID 173);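 further: 0% = growth of vehicle-only control cultures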; details: S. cerevisiae sgs1 mutant, stronger effect = higher value
How it was run: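 Growth of a yeast strain bearing a defined genetic alteration is measured after compound treatment. Inhibition is expressed relative to vehicle-only controls.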

[12] = NCI Yeast Anticancer Drug Screen. Data for the mlh1 rad18 strain (AID 175); details: S. cerevisiae mlh1 rad18 strain growth inhibition, stronger effect = higher value
How it was run: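 Read-out is yeast growth inhibition, calculated against vehicle-only controls. The compound was applied to a strain engineered with DNA damage repair alterations.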

[13] = NCI Yeast Anticancer Drug Screen. Data for the rad18 strain (AID 177); details: S. cerevisiae rad18 mutant growth inhibition, stronger effect = higher value
How it was run: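 Growth of the mutant yeast strain after compound exposure, normalised to vehicle-only cultures.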

[14] = NCI Yeast Anticancer Drug Screen. Data for the wt2 strain (AID 169);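 further: 0% = growth of vehicle-treated yeast cultures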; details: S. cerevisiae wt2 strain growth inhibition, stronger effect = higher value
How it was run: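 This strain belongs to a panel of yeast strains with defined genetic alterations in DNA damage repair or cell cycle control. Compounds are applied, and growth inhibition is measured against vehicle-treated cultures.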

[15] = at 5.0 µM (retest, dose inferred, filed as 0.5)
[16] = at 50.0 µM (retest, dose inferred, filed as 5.0)

CN(C)CCNC(=O)c1cccc2nc3c4ccccc4c4ccccc4c3nc12
growth inhibition ([1]; at 1.2 µM): -1% | growth inhibition ([1]; at 3.7 µM): 2% | growth inhibition ([1]; at 11.0 µM): 28% | growth inhibition ([1]; at 33.0 µM): 97% (active) | growth inhibition ([1]; at 100.0 µM): 95% (active) | growth inhibition ([2]; at 1.2 µM): 6% | growth inhibition ([2]; at 3.7 µM): 25% | growth inhibition ([2]; at 11.0 µM): 90% (active) | growth inhibition ([2]; at 33.0 µM): 96% (active) | growth inhibition ([2]; at 100.0 µM): 93% (active) | growth inhibition ([3]; at 1.2 µM): 1% | growth inhibition ([3]; at 3.7 µM): 1% | growth inhibition ([3]; at 11.0 µM): 43% | growth inhibition ([3]; at 33.0 µM): 99% (active) | growth inhibition ([3]; at 100.0 µM): 95% (active) | growth inhibition ([4]; at 1.2 µM): -9% | growth inhibition ([4]; at 3.7 µM): -24% | growth inhibition [4, 15]: 65% | growth inhibition ([4]; at 11.0 µM): 98% (active) | growth inhibition ([4]; at 33.0 µM): 98% (active) | growth inhibition [4, 16]: 96% (active) | growth inhibition ([4]; at 50.0 µM): 96.7% (active) | growth inhibition ([4]; at 100.0 µM): 91% (active) | growth inhibition ([5]; at 1.2 µM): 0% | growth inhibition ([5]; at 3.7 µM): 1% | growth inhibition [5, 15]: 8% | growth inhibition ([5]; at 11.0 µM): 35% | growth inhibition ([5]; at 33.0 µM): 99% (active) | growth inhibition [5, 16]: 96% (active) | growth inhibition ([5]; at 50.0 µM): 95.8% (active) | growth inhibition ([5]; at 100.0 µM): 94% (active) | growth inhibition ([6]; at 1.2 µM): 3% | growth inhibition ([6]; at 3.7 µM): 8% | growth inhibition ([6]; at 11.0 µM): 67% | growth inhibition ([6]; at 33.0 µM): 98% (active) | growth inhibition ([6]; at 100.0 µM): 95% (active) | growth inhibition [7, 15]: 17% | growth inhibition [7, 16]: 97% (active) | growth inhibition ([7]; at 50.0 µM): 96.2% (active) | growth inhibition [8, 15]: 18% | growth inhibition [8, 16]: 95% (active) | growth inhibition ([8]; at 50.0 µM): 95% (active) | growth inhibition ([9]; at 1.2 µM): -1% | growth inhibition ([9]; at 3.7 µM): 2% | growth inhibition [9, 15]: 7% | growth inhibition ([9]; at 11.0 µM): 93% (active) | growth inhibition ([9]; at 33.0 µM): 97% (active) | growth inhibition [9, 16]: 96% (active) | growth inhibition ([9]; at 50.0 µM): 95.4% (active) | growth inhibition ([9]; at 100.0 µM): 92% (active) | growth inhibition ([10]; at 1.2 µM): 1% | growth inhibition ([10]; at 3.7 µM): 2% | growth inhibition ([10]; at 11.0 µM): 53% | growth inhibition ([10]; at 33.0 µM): 98% (active) | growth inhibition ([10]; at 100.0 µM): 94% (active) | growth inhibition ([11]; at 1.2 µM): 1% | growth inhibition ([11]; at 3.7 µM): 4% | growth inhibition ([11]; at 11.0 µM): 73% (active) | growth inhibition ([11]; at 33.0 µM): 98% (active) | growth inhibition ([11]; at 100.0 µM): 95% (active) | growth inhibition [12, 15]: 40% | growth inhibition [12, 16]: 97% (active) | growth inhibition ([12]; at 50.0 µM): 95.2% (active) | growth inhibition ([13]; at 1.2 µM): 5% | growth inhibition ([13]; at 3.7 µM): 11% | growth inhibition ([13]; at 11.0 µM): 72% (active) | growth inhibition ([13]; at 33.0 µM): 98% (active) | growth inhibition ([13]; at 100.0 µM): 93% (active)

CCOC(=O)c1sc2[n+](c1C)C(=O)/C(=C/c1cc(OC)c(OC)c(OC)c1)S2
growth inhibition ([1]; at 1.2 µM): 3% | growth inhibition ([1]; at 3.7 µM): 2% | growth inhibition ([1]; at 11.0 µM): 9% | growth inhibition ([1]; at 33.0 µM): 56% | growth inhibition ([1]; at 100.0 µM): 88% (active) | growth inhibition ([2]; at 1.2 µM): 2% | growth inhibition ([2]; at 3.7 µM): 6% | growth inhibition ([2]; at 11.0 µM): 19% | growth inhibition ([2]; at 33.0 µM): 45% | growth inhibition ([2]; at 100.0 µM): 76% (active) | growth inhibition ([3]; at 1.2 µM): 9% | growth inhibition ([3]; at 3.7 µM): 12% | growth inhibition ([3]; at 11.0 µM): 54% | growth inhibition ([3]; at 33.0 µM): 86% (active) | growth inhibition ([3]; at 100.0 µM): 93% (active) | growth inhibition ([4]; at 1.2 µM): 9% | growth inhibition ([4]; at 3.7 µM): 16% | growth inhibition [4, 15]: 1% | growth inhibition ([4]; at 11.0 µM): 18% | growth inhibition ([4]; at 33.0 µM): 68% | growth inhibition [4, 16]: 35% | growth inhibition ([4]; at 50.0 µM): 41% | growth inhibition ([4]; at 100.0 µM): 87% (active) | growth inhibition ([5]; at 1.2 µM): 21% | growth inhibition ([5]; at 3.7 µM): 18% | growth inhibition [5, 15]: 6% | growth inhibition ([5]; at 11.0 µM): 34% | growth inhibition ([5]; at 33.0 µM): 76% (active) | growth inhibition [5, 16]: 51% | growth inhibition ([5]; at 50.0 µM): 52.5% | growth inhibition ([5]; at 100.0 µM): 92% (active) | growth inhibition ([6]; at 1.2 µM): 12% | growth inhibition ([6]; at 3.7 µM): 3% | growth inhibition ([6]; at 11.0 µM): 28% | growth inhibition ([6]; at 33.0 µM): 77% (active) | growth inhibition ([6]; at 100.0 µM): 92% (active) | growth inhibition [7, 15]: -4% | growth inhibition [7, 16]: 64% | growth inhibition ([7]; at 50.0 µM): 80.5% (active) | growth inhibition [8, 15]: 13% | growth inhibition [8, 16]: 78% (active) | growth inhibition ([8]; at 50.0 µM): 55.5% | growth inhibition ([9]; at 1.2 µM): 12% | growth inhibition ([9]; at 3.7 µM): 7% | growth inhibition [9, 15]: -10% | growth inhibition ([9]; at 11.0 µM): 21% | growth inhibition ([9]; at 33.0 µM): 60% | growth inhibition [9, 16]: 12% | growth inhibition ([9]; at 50.0 µM): 40.9% | growth inhibition ([9]; at 100.0 µM): 66% | growth inhibition ([14]; at 1.2 µM): 2% | growth inhibition ([14]; at 3.7 µM): 3% | growth inhibition ([14]; at 11.0 µM): 47% | growth inhibition ([14]; at 33.0 µM): 85% (active) | growth inhibition ([14]; at 100.0 µM): 95% (active) | growth inhibition ([10]; at 1.2 µM): 9% | growth inhibition ([10]; at 3.7 µM): 9% | growth inhibition ([10]; at 11.0 µM): 36% | growth inhibition ([10]; at 33.0 µM): 82% (active) | growth inhibition ([10]; at 100.0 µM): 93% (active) | growth inhibition [12, 15]: 6% | growth inhibition [12, 16]: 60% | growth inhibition ([12]; at 50.0 µM): 25.1% | growth inhibition ([13]; at 1.2 µM): 19% | growth inhibition ([13]; at 3.7 µM): 27% | growth inhibition ([13]; at 11.0 µM): 40% | growth inhibition ([13]; at 33.0 µM): 75% (active) | growth inhibition ([13]; at 100.0 µM): 88% (active)

Cc1[nH]nc(C(F)(F)F)c1N=NN(C)C
growth inhibition ([1]; at 1.2 µM): -4% | growth inhibition ([1]; at 3.7 µM): 37% | growth inhibition ([1]; at 11.0 µM): 46% | growth inhibition ([1]; at 33.0 µM): 99% (active) | growth inhibition ([1]; at 100.0 µM): 99% (active) | growth inhibition ([2]; at 1.2 µM): 3% | growth inhibition ([2]; at 3.7 µM): 35% | growth inhibition ([2]; at 11.0 µM): 73% (active) | growth inhibition ([2]; at 33.0 µM): 96% (active) | growth inhibition ([2]; at 100.0 µM): 98% (active) | growth inhibition ([4]; at 1.2 µM): 10% | growth inhibition ([4]; at 3.7 µM): 51% | growth inhibition [4, 15]: 91% (active) | growth inhibition ([4]; at 11.0 µM): 87% (active) | growth inhibition ([4]; at 33.0 µM): 99% (active) | growth inhibition [4, 16]: 97% (active) | growth inhibition ([4]; at 50.0 µM): 99.3% (active) | growth inhibition ([4]; at 100.0 µM): 98% (active) | growth inhibition ([5]; at 1.2 µM): 2% | growth inhibition ([5]; at 3.7 µM): 32% | growth inhibition [5, 15]: 96% (active) | growth inhibition ([5]; at 11.0 µM): 61% | growth inhibition ([5]; at 33.0 µM): 99% (active) | growth inhibition [5, 16]: 99% (active) | growth inhibition ([5]; at 50.0 µM): 99.7% (active) | growth inhibition ([5]; at 100.0 µM): 98% (active) | growth inhibition ([6]; at 1.2 µM): 2% | growth inhibition ([6]; at 3.7 µM): 10% | growth inhibition ([6]; at 11.0 µM): 54% | growth inhibition ([6]; at 33.0 µM): 99% (active)

— PubChem BioAssay (NCI)
